Assay results: ChEMBL document CHEMBL4513216, “Probing the Open Global Health Chemical Diversity Library for Multistage-Active Starting Points for Next-Generation Antimalarials” (ACS Infect Dis, 2020)
Screen size: about 65,000 compounds; about 2,100 (3.2%) showed an effect of 50% or more. The median lay at about -52%. Many of the other results were omitted from the sample, so strong results are more common in it than they were.

system: Plasmodium falciparum; experiment: Screen against P. falciparum Asexual Blood Stage (ABS), at 5uM; assay type: functional, Dd2; details: tested at 5 uM

Row | Structure (SMILES) | INHIBITION
1 | Cc1cnn(CCNCC(O)COc2cc(Cl)ccc2Cl)c1 (stereo not drawn) | 58%
2 | Cc1ccc(C(=O)N2CCC3(CC2)CC(N2CCOCC2)C3)cc1 | -158%
3 | COc1ccc2c(c1)OC1(CCN(Cc3ccc(F)cc3)CC1)CC2=O | -50.5%
4 | Cn1cc(C[C@H]2[C@H](O)CCN2C(=O)c2ccsc2)cn1 | -51.7%
5 | CCN(Cc1cc(Cl)ccc1OC)Cc1nccn1C | 67.2%
6 | Cc1cnn(CC2CCCN2C(=O)Cc2cccs2)c1 (stereo not drawn) | -35.5%
7 | CC(NC(=O)N1CCN(c2ncccn2)CC1)c1ccc(C#N)cc1 (stereo not drawn) | 19.1%
8 | CCc1c(C)sc2c1c(N)nc(=O)n2CCN(C)C | 17.4%
9 | CC(=O)N1CC2(CCCN(Cc3ccc(Cl)cc3)C2)Cc2ccccc21 (stereo not drawn) | -0.688%
10 | Cc1ccc(-n2cccn2)cc1S(=O)(=O)N1C[C@H]2CC[C@@H](C1)N(C)C2 | 63.6%
11 | N#Cc1cc(C#N)c(SCC(=O)Nc2ccc(F)cc2)nc1N | 67.3%
12 | COc1ccc(NC2CCCN(Cc3cnc(N(C)C)s3)C2)cc1OC (stereo not drawn) | -54.2%
13 | Cc1nc(CCNC(=O)c2cc(C(C)C)nn2C)sc1C | -66%
14 | OC(CNCCn1cccn1)c1cccc(F)c1 (stereo not drawn) | -25.4%
15 | O=C(NC1CCCC1)c1ccnc(C2CCNCC2)c1 | -131%
16 | COc1ccc(-c2cn(CCn3c(C)cc(C)nc3=O)nn2)cn1 | -102%
17 | O=C([C@H]1C[C@H]2OCC[C@H]2N(CC2CCOCC2)C1)N1CCCCO1 | -23.2%
18 | O=C(c1cc(C2CC2)on1)N1CCCC(n2cncn2)C1 (stereo not drawn) | -34.5%
19 | Cc1cc(C(=O)N2CCNC(=O)C2)c(C)n1Cc1ccccn1 | -68.6%
20 | Cc1nnc(N2C[C@H]3OCC[C@H]3[C@H](C(=O)NCC3CC3)C2)s1 | 4.38%
21 | CCOCc1cnc2n1CCN(C(=O)c1cn(C)c3ccccc13)C2C (stereo not drawn) | -9.29%
22 | Cn1c(CN2CCOCC2)cc(=O)c(O)c1CN1CCCCC1 | -211%
23 | COc1ccc(F)c(CN2CCCC(O)(CNCC(C)(C)C)C2=O)c1 (stereo not drawn) | 50.2%
24 | Cc1cc2c(cc1CN1CCCCC1CCn1ccnc1C)OCO2 (stereo not drawn) | 67.7%
25 | CC(C)[C@@H]1CN(S(=O)(=O)Cc2ccccc2)C[C@H]1C(=O)O | -80.4%
26 | Cc1cc(C(=O)NCC(F)(F)F)c2c(C3CCNCC3)noc2n1 | -42.4%

Row | Structure (SMILES) | INHIBITION
27 | C/C=C(\C)CN1C[C@H](c2cccc(OC)c2)[C@@H](N)C1 | 65.6%
28 | COc1ccc(CC(=O)N2CCCC(n3nc(C)cc3C)C2)cc1 (stereo not drawn) | -9.14%
29 | CCOCC(O)c1nc2c([nH]1)CC(C)(C)CNC2=O (stereo not drawn) | -96.9%
30 | Cc1cccc(C(=O)N2C[C@@H](OCc3cccnc3)[C@H]3OCCC[C@@H]32)n1 | -103%
31 | O=S(=O)(c1ccccc1)N1CCC2(CCCN2Cc2ccccc2Cl)C1 (stereo not drawn) | -129%
32 | CO[C@H]1CN(C(C)C)C[C@@H]1NC(=O)c1cc(COc2ccccc2)[nH]n1 | 57.2%
33 | c1cnc2c(c1)cc(C1CCOCC1)n2CCN1CCOCC1 | -7.49%
34 | CC(C)(CN1CCC(Cc2ccc(C(=O)O)cc2)C1)N1CCOCC1 (stereo not drawn) | -29.2%
35 | O=S(=O)(NCCCN1CCCC1)c1cc(F)cc(F)c1 | 67.4%
36 | CCOC(=O)[C@]12CCCN(Cc3cccs3)C[C@H]1CN(CC(C)C)C2 | 14.6%
37 | Cc1csc(N2CCCN(c3cc(C)nc(C)c3C#N)CC2)n1 | -45.8%
38 | Cc1nc(N2CCOCC2)nc2c1CCN(Cc1ccsc1)CC2 | -79.9%
39 | O=C(NCc1ccnc(OCC(F)(F)F)c1)NCC1CCOC1 (stereo not drawn) | -16%
40 | Cc1nn(C)c(N2CCOCC2)c1CNC1CCc2ccccc21 (stereo not drawn) | 45.3%
41 | COc1ccccc1C1(CNc2ccc(C(=O)N(C)C)cn2)CC1 | -70.8%
42 | CN(CC(F)(F)F)C(=O)CNC(=O)N1CCCC(N(C)C)C1 (stereo not drawn) | -126%
43 | CCOc1c(F)cccc1C(=O)N(c1cccnc1)C(C)C | -2.56%
44 | O=C(c1cccnc1N1CCCCC1)N1CCCC(n2ccnc2)C1 (stereo not drawn) | 29.5%
45 | CC(C)COCC1CN(Cc2ccc3c(c2)OCO3)Cc2ncn(C)c21 (stereo not drawn) | 38.7%
46 | CS(=O)(=O)NC(=O)c1ccn(-c2ccccc2Cl)n1 | -38.1%
47 | COc1ccccc1-n1nc(CC(C)C)nc1CSc1nnc(N)s1 | -36.5%
48 | O=C(Cc1ccc2c(c1)CCO2)N1CCCC1c1noc(C2CC2)n1 (stereo not drawn) | -67.5%
49 | COc1cc(C(C)=O)ccc1OCCNCc1ccco1 | 1.68%
50 | CCn1ccnc1CN1CCN(CC(=O)NC(C2CC2)C2CC2)CC1 | 61.4%
51 | CCn1nccc1CN(C)C(=O)Cn1nc(C)cc1C | -52.5%
52 | Cc1[nH]/c(=N\C(=O)c2csc(NC3CCCC3)n2)sc1C | 50%

Row | Structure (SMILES) | INHIBITION
53 | CCCn1ncc(-c2ccnc(NC3CCSC3)n2)c1C (stereo not drawn) | -10.1%
54 | Cc1oc(C)c(C(=O)NCc2ccccc2S(=O)(=O)N(C)C)c1C | -57.1%
55 | Cc1ccccc1C(=O)N1C[C@@H]2C(CN(C)CCc3ccccn3)[C@@H]2C1 (stereo partly drawn) | -14.6%
56 | CC1(C(=O)NCCc2ccc(F)cc2)CCOCC1 | -16.2%
57 | CN(C)C1(CNC(=O)C2CCCN2Cc2ccc(F)cc2)CCOCC1 (stereo not drawn) | 68.7%
58 | CC(Nc1ccc(C#N)cc1F)c1cccc(S(N)(=O)=O)c1 (stereo not drawn) | -49.5%
59 | COCCN1CCC(c2nc3ccc(N4CCCC4)cn3n2)CC1 | -45.6%
60 | Cc1cc(C)n(CC2CN(CCOc3ccc(C#N)cc3)CCO2)n1 (stereo not drawn) | -114%
61 | CC(CNC(=O)c1ccc(Cl)cc1F)N1CCN(C)CC1 (stereo not drawn) | 64.1%
62 | COCCN1CCC(NC(=O)NCC2(c3cccc(F)c3)CC2)C1 (stereo not drawn) | -77.2%
63 | Cc1occc1C(=O)N1CCC2(CCC2NC(=O)c2ccn(C)c2)CC1 (stereo not drawn) | -23.1%
64 | COc1ccc(F)cc1-c1ccccc1CC1(C(=O)O)CCOCC1 | -130%
65 | O=c1[nH]c(NC2CCCC2)nc2nccc(-c3ccsc3)c12 | 68.5%
66 | O=c1[nH]nc2c(N3CCOCC3)nccn12 | -25.9%
67 | O=C(CC1CN(Cc2ccccc2)CCO1)NCCN1CCOCC1 (stereo not drawn) | -108%
68 | COc1c(CNC2CCCc3ccccc32)c(C(C)C)nn1C (stereo not drawn) | 64.8%
69 | CC(C)(CO)NCc1nn(Cc2ccccc2)nc1-c1ccccc1 | 14.1%
70 | O=C(Cc1ccco1)N1CCC2(CCOCC2COCC2CC2)CC1 (stereo not drawn) | -30.9%
71 | CN(CCNC(=O)Nc1ccn(C)n1)Cc1ccc(F)cc1 | -27.6%
72 | Cc1nc[nH]c1CN1CCCN(c2nc3ccccc3s2)CC1 | 54.8%
73 | O=c1n(CCNc2cccc3ccccc23)nc2ccccn12 | -149%
74 | CCCn1ccnc1CN1CCCC(O)(CN(C)C)CC1 (stereo not drawn) | -44.8%
75 | CN(C)S(=O)(=O)N1CCC(Oc2cccnn2)CC1 | -57.2%
76 | O=C(c1sccc1C1CC1)N1CCN(Cc2cscn2)CC1 | -52.2%
77 | COC[C@@]12CCO[C@@H]1CCN(Cc1ccccc1OC)C2 | 29.7%
78 | CN(C)Cc1cn(CC2CCCN(c3nccc4occc34)C2)nn1 (stereo not drawn) | 60.5%

Row | Structure (SMILES) | INHIBITION
79 | Cc1ccccc1C(C)N(C)Cc1nc2c(cnn2C)c(=O)[nH]1 (stereo not drawn) | -198%
80 | CCc1ccc2nc(C)cc(C(=O)NC[C@@H]3CCNC[C@H]3O)c2c1 | -49.3%
81 | Cc1nccc(-c2cccc(-c3ccn(CC4CCNC4)n3)c2)n1 (stereo not drawn) | -137%
82 | CCc1nnc(CN2CCC(N3CCN(CC)C3=O)CC2)o1 | -39.7%
83 | Fc1ccc(CN2CCCN(Cc3cscn3)CC2)cc1 | 43.6%
84 | CC(C)c1ccc(O)c(C(=O)NCc2cc[nH]n2)c1 | -97.2%
85 | O=C(CCC(=O)N1CCCC1c1cccs1)N1CCc2sccc2C1 (stereo not drawn) | -117%
86 | CCC1c2ccsc2CCN1Cc1cc2c(cc1OC)OCCO2 (stereo not drawn) | 67.3%
87 | COc1c(CNCc2ccccc2Cn2cccn2)c(C)nn1C | 57.4%
88 | CCN1CCN(C(=O)c2cc(NC(=O)c3ccccc3)n(C)n2)CC1 | -98%
89 | Cc1cc(C(C)C(=O)N2CCCN(Cc3cscn3)CC2)c(C)o1 (stereo not drawn) | -136%
90 | Cc1ccc(C(=O)N2CCOC3(CCCC3)C2)c(=O)[nH]1 | -106%
91 | CC(=O)Nc1cccc(OCCNC(=O)N(C)Cc2ccccc2)c1 | -47.8%
92 | CCOc1nn(CC)cc1-c1nnc(SCc2ccccn2)n1C | -121%
93 | COc1cccc(CNC2CCc3ccc(C)cc32)n1 (stereo not drawn) | 60.8%
94 | CCc1nc(C2CCCN2Cc2nnc(C3CCC3)o2)no1 (stereo not drawn) | -88%
95 | O=C(NCCCN1CCCCCC1=O)c1n[nH]c(=O)c2ccccc12 | -16.5%
96 | CCN1CCCC(CNC(=O)C2(c3cccc(Cl)c3)CC2)C1 (stereo not drawn) | 69.7%
97 | O=S1(=O)CCC(CNc2cc(-c3ccccc3)nc3ccnn23)C1 (stereo not drawn) | -47.3%
98 | Cc1noc(C)c1CN1CC[C@H](OCC2CC2)[C@@H](Cc2ccccc2)C1 | 62.1%
99 | Cc1nc(N2CCCC2)nc2c1CN(C(=O)N1CCOCC1)CC2 | -70.2%
100 | CN(CC1CC1)c1ccc2ccc(C(=O)NCCc3ccccc3)cn12 | -46.3%
101 | CN(CCc1ncnn1C1Cc2ccccc2C1)C1CCS(=O)(=O)C1 (stereo not drawn) | -63.2%
102 | CC(Cn1cncc1-c1cnn(C2CCCCC2)c1)N1CCCCC1 (stereo not drawn) | 13.6%
103 | Cc1n[nH]cc1CNC(=O)Nc1cccc(OCC(F)(F)F)c1 | -31.6%
